Vaccinia inh – blocks a specific stage of Vaccinia orthopoxvirus infection. Vaccinia-infected cells, mCherry/Venus stage reporter fluorescence; hits give low values. activity change (mCherry), % (no concentration beside the values). AID 1053133. 0.01% of 89,000 active; in the data active means activity change below about -37%, passing the limit was not always enough; tested in A549 cells
Large screens that a line does not name were inactive. This excerpt belongs to a sample that is enriched for hits.

O=C(C[C@@H]1CC[C@H]2[C@@H](COC[C@H](O)CN2Cc2cccc(F)c2)O1)NCc1ccncc1	none
C[C@H]1CN([C@@H](C)CO)C(=O)Cc2cc(NC(=O)Cc3cn(C)c4ccccc34)ccc2O[C@H]1CN(C)C(=O)Nc1ccccc1	none
COc1ccccc1-c1cnc2c(c1)C(=O)N([C@@H](C)CO)C[C@@H](C)[C@@H](CN(C)Cc1cccc(F)c1)O2	none
C[C@@H]1CCCCO[C@@H](CN(C)S(=O)(=O)c2cn(C)cn2)[C@@H](C)CN([C@H](C)CO)C(=O)c2cc(NS(=O)(=O)c3cn(C)cn3)ccc2O1	none
Cc1ccc(S(=O)(=O)Nc2ccc3c(c2)C(=O)N([C@@H](C)CO)C[C@@H](C)[C@H](CN(C)C(=O)Nc2c(C)noc2C)O3)cc1	none
COCCNC(=O)c1cc2c(c(-c3cccc(C4=CCCCC4)c3)n1)[C@H](CCO)N([S@@](=O)C(C)(C)C)C2	none
COCC(=O)N1C[C@H](C)[C@@H](OC)CN(C)C(=O)c2cc(NC(=O)NC(C)C)ccc2OC[C@H]1C	none
O=C(c1cnccn1)N1CC[C@@H]2[C@@H](CO)Nc3ccc(-c4ccccc4)cc3[C@@H]21	none
C[C@H]1CN([C@@H](C)CO)S(=O)(=O)c2ccc(-c3cccc(C#N)c3)cc2O[C@@H]1CN(C)C	none
COCC(=O)Nc1ccc2c(c1)C(=O)N(C)C[C@H](OC)[C@@H](C)CN(C(=O)Cc1ccccn1)[C@H](C)CO2	none
C[C@@H]1CN([C@H](C)CO)C(=O)c2cc(NS(=O)(=O)c3ccc(F)cc3)ccc2O[C@@H](C)CCCCO[C@@H]1CN(C)S(C)(=O)=O	none
CO[C@H]1CN(C)C(=O)c2ccc(NC(=O)c3ccc(F)cc3)cc2OC[C@H](C)N(C(=O)c2ccc(F)cc2)C[C@@H]1C	Vaccinia inh -87
C[C@@H]1CN([C@@H](C)CO)S(=O)(=O)c2ccc(C#Cc3ccccn3)cc2O[C@H]1CN(C)Cc1ccccc1	none
O=C(C1CC1)N1CC(=O)N2[C@H](CO)[C@@H](c3ccc(Br)cc3)[C@H]2C1	none
O=C([C@@H]1[C@@H](CO)[C@@H]2Cn3c(ccc(C4=CCCCC4)c3=O)[C@@H]2N1Cc1nccs1)N1CCOCC1	none
COc1cccc(NC(=O)N(C)C[C@@H]2OCc3ccccc3-c3ccccc3C(=O)N([C@@H](C)CO)C[C@@H]2C)c1	none
CCCC(=O)Nc1ccc2c(c1)C(=O)N(C)C[C@@H](OC)[C@@H](C)CN(Cc1cccc(F)c1)[C@@H](C)CO2	none
Cc1ccc(S(=O)(=O)N(C)C[C@H]2Oc3cc(C#Cc4ccncc4)ccc3S(=O)(=O)N([C@@H](C)CO)C[C@H]2C)cc1	Vaccinia inh -46
COc1ccccc1S(=O)(=O)N[C@@H]1CC[C@H](CCNC(=O)C2CC2)O[C@@H]1CO	none
COc1ccc(CNC(=O)C[C@H]2C[C@H]3c4cc(NC(=O)C5CCC5)ccc4O[C@H]3[C@@H](CO)O2)cc1	none
CNC[C@H]1OCCCC[C@@H](C)Oc2ccc(NC(=O)c3ccncc3)cc2C(=O)N([C@@H](C)CO)C[C@@H]1C	none
COc1ccccc1CN1CC[C@@H]2[C@@H](CO)Nc3ccc(-c4ccc(C(=O)N(C)C)cc4)cc3[C@@H]21	Vaccinia inh -39
CCCNC(=O)C[C@H]1CC[C@@H]2[C@@H](COc3ccc(NC(=O)Cc4ccccc4)cc3C(=O)N2C)O1	none
CO[C@H]1CN(C)C(=O)c2ccc(NC(=O)C3CCCC3)cc2OC[C@H](C)N(C(C)=O)C[C@H]1C	none
CO[C@@H]1CN(C)C(=O)c2ccc(NC(=O)c3ccc(F)cc3)cc2OC[C@H](C)N(C(=O)c2ccc(F)cc2)C[C@H]1C	none
CCC(=O)Nc1ccc2c(c1)C(=O)N(C)C[C@H](OC)[C@H](C)CN(C(=O)COC)[C@H](C)CO2	none
C[C@@H]1CN([C@H](C)CO)C(=O)c2cc(C#Cc3cccnc3)cnc2O[C@H]1CN(C)C(=O)CC1CC1	none
CCC(=O)N1C[C@@H](C)[C@@H](OC)CN(C)C(=O)c2ccc(NC(=O)c3cnccn3)cc2OC[C@@H]1C	none
CO[C@@H]1CN(C)C(=O)c2ccc(NC(=O)c3ccc(F)cc3)cc2OC[C@@H](C)N(C(=O)c2ccc(F)cc2)C[C@@H]1C	none
CCCC(=O)Nc1ccc2c(c1)OC[C@@H](C)N(Cc1ccc(-c3ccccn3)cc1)C[C@H](C)[C@H](OC)CN(C)C2=O	none
CN(C)C(=O)c1ccc(-c2ccc3c(c2)[C@H]2[C@H](CCN2Cc2ccc4c(c2)OCO4)[C@@H](CO)N3)cc1	none
C[C@@H]1CN([C@@H](C)CO)C(=O)c2cccc(NC(=O)C3CCCCC3)c2O[C@@H]1CN(C)C	none
Cc1cc(C)cc(N2C(=O)CS(=O)(=O)C2c2cccc([N+](=O)[O-])c2)c1 (stereo unspecified)	none
O=C(C[C@H]1C=C[C@H](NC(=O)NC2CCCCC2)[C@@H](CO)O1)NCc1ccc(Cl)cc1	none
CCC(=O)N1C[C@@H](C)[C@H](OC)CN(C)C(=O)c2cc(NC(=O)Nc3ccccc3)ccc2OC[C@H]1C	none
O=C(C[C@H]1C[C@H]2c3cc(NC(=O)CC4CC4)ccc3O[C@H]2[C@H](CO)O1)NCCc1ccccc1	none
COCC(=O)N1C[C@H](C)[C@@H](OC)CN(C)C(=O)c2ccc(NC(=O)Nc3ccccc3)cc2OC[C@@H]1C	none
C[C@H](CO)N1C[C@H](C)[C@H](CN(C)S(=O)(=O)c2ccc(F)cc2)Oc2cc(C#Cc3ccncc3)ccc2S1(=O)=O	none
CCC(=O)Nc1ccc2c(c1)C(=O)N(C)C[C@@H](OC)[C@@H](C)CN(Cc1cccnc1)[C@H](C)CO2	none
COc1ccccc1CN1CC[C@H]2[C@H](CO)Nc3ccc(-c4ccc(C(=O)N(C)C)cc4)cc3[C@H]21	Vaccinia inh -40
C[C@@H]1CN([C@@H](C)CO)C(=O)CCCn2nncc2CO[C@H]1CN(C)C(=O)Nc1cccc(C(F)(F)F)c1	none
CC(C)C#Cc1cnc2c(c1)C(=O)N([C@@H](C)CO)C[C@@H](C)[C@@H](CN(C)C(=O)c1ccccc1F)O2	none
C[C@@H]1CCCCO[C@@H](CN(C)C)[C@@H](C)CN([C@H](C)CO)C(=O)c2cc(NS(C)(=O)=O)ccc2O1	none
CN(C)C(=O)c1ccc(-c2ccc3c(c2)[C@H]2[C@H](CCN2Cc2ccc4c(c2)OCO4)[C@H](CO)N3)cc1	none
CO[C@@H]1CN(C)C(=O)c2cc(NC(=O)NC(C)C)ccc2OC[C@@H](C)N(S(C)(=O)=O)C[C@@H]1C	none
CN1[C@H](C(=O)NCC(F)(F)F)[C@@H](CO)[C@@H]2Cn3c(ccc(-c4ccc(F)cc4)c3=O)[C@@H]21	none
C[C@H](CO)N1C[C@H](C)[C@@H](CN(C)C(=O)Nc2ccc(F)cc2)Oc2ccc(NC(=O)CCCCCC(=O)Nc3ccccc3N)cc2C1=O	none
CO[C@@H]1CN(C)C(=O)c2ccc(NC(=O)c3ccccc3)cc2OC[C@@H](C)N(C(C)=O)C[C@@H]1C	none
CCCN1[C@H](C(=O)N[C@H](C)c2ccccc2)[C@@H](CO)[C@@H]2Cn3c(cccc3=O)[C@@H]21	none
Cc1ccc(S(=O)(=O)Nc2cccc3c2O[C@@H](CN(C)S(C)(=O)=O)[C@@H](C)CN([C@@H](C)CO)C3=O)cc1	none
C[C@H](CO)N1C[C@H](C)[C@@H](CN(C)C)Oc2cc(-c3cccnc3)ccc2S1(=O)=O	none
C[C@@H]1CCCCO[C@@H](CN(C)C(=O)Nc2cccc3ccccc23)[C@H](C)CN([C@H](C)CO)C(=O)c2cc(NS(=O)(=O)c3cccs3)ccc2O1	none
C[C@@H]1CN([C@@H](C)CO)C(=O)c2cc(C#C[C@@H](C)O)cnc2O[C@@H]1CN(C)C(=O)Nc1ccc(F)cc1	none
COc1ccc2c3c(n(C)c2c1)[C@@H](CO)N(C(=O)c1cccc(F)c1)CC31CCN(C(=O)c2cccc(F)c2)CC1	none

Source: PubChem BioAssay
